This is a sample that favours compounds with a hit; in the whole collection about 0.5% have one here.
EPAC2 agonist: activates human EPAC2 exchange factor; EPAC2 activation, biochemical qHTS; response scale: 100% = 6.5 mM cAMP response; 360,000 compounds, 0.079% hits; Q8WZA2; AID 720711; Potency, µM (titrated, usually from 154 µM), hits mostly activators; note: nearly all actives have a fitted effect of over 50% in size
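Fluorescence exchange assay: 100 nM EPAC2 with 250 nM RAP1B-BODIPY-GDP and 50 uM GDP; compounds tested as a concentration-titration series (qHTS). Loss of Rap1-bound BODIPY-GDP fluorescence read at 480/540 nm; data normalized to 6.5 mM cAMP.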
EPAC1 ag: agonists of human EPAC1. 360,000 compounds, 0.073% hits. EPAC1 agonist qHTS, biochemical assay; response scale: 100% = response to 6.5 mM cAMP. Potency, µM (highest dose often 154 µM), hits mostly activators; note: nearly all actives have a fitted effect of over 60% in size
Target sequence (O95398 whole entry, looked up): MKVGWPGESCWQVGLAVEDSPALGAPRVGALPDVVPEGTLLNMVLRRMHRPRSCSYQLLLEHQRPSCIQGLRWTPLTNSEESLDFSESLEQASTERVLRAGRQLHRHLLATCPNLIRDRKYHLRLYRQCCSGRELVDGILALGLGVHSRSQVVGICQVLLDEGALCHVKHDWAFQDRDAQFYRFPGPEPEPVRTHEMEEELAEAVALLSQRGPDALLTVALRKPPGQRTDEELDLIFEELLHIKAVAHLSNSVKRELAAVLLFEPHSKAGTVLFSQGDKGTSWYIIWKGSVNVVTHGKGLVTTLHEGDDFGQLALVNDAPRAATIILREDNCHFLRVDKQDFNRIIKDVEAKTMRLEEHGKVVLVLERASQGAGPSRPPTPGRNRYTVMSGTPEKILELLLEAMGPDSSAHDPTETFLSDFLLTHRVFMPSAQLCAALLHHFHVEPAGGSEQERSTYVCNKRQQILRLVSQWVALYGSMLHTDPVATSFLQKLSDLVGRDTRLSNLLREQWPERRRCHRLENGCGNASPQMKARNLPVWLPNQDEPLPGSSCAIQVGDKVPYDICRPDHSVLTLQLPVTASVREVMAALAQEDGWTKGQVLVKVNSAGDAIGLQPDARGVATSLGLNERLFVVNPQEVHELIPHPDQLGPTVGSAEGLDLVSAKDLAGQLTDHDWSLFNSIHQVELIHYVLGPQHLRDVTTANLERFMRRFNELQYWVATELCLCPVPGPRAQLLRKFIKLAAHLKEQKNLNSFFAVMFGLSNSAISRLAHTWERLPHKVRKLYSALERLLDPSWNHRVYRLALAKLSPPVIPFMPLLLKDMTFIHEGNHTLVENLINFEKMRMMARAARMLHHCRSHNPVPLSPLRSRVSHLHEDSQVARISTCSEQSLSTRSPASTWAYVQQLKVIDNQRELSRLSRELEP
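Normalized to 6.5 mM cAMP, activity reflects EPAC1-catalysed release of BODIPY-GDP from Rap1B, followed kinetically over 30 min at 480 nm excitation, 540 nm emission. Reaction contained 100 nM EPAC1, 250 nM Rap1B-BODIPY-GDP, 50 uM GDP.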
TSHR antagonist: human thyrotropin receptor antagonism; P16473; TSHR-expressing cells, TSH-stimulated cAMP HTRF, 2 h; hits give low values; activity change, negative = inhibition, % at 11.5 µM; 330,000 compounds, 0.2% hits;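 active = activity change below a set negative limit, meaning inhibition stronger than a set level, cut at about -70% in these data; inconclusive = activity change between two set negative limits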
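Antagonism was scored as loss of TSH-driven cAMP in TSHR cells, stimulated with 4nM TSH (EC80) for 2 hours at 37 deg C and detected by homogeneous HTRF competition immunoassay.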
EPAC2 antagonist: blocks human EPAC2 exchange factor; EPAC2 GEF exchange of Rap1B-BODIPY-GDP, fluorescence; Potency, µM (series often up to 114 µM), usual class: inhibitors; 360,000 compounds, 0.18% hits; AID 720708; note: nearly all actives have a fitted effect of over 45% in size
EPAC1 antag: blocks human EPAC1 exchange factor | 360,000 compounds, 0.14% hits | EPAC1 GEF assay, Rap1b-BODIPY-GDP exchange fluorescence | Potency, µM (titrated, usually from 115 µM), usual class: inhibitors | O95398; note: nearly all actives have a fitted effect of over 50% in size
PTHR1 agonist: PTHR1 (human) receptor agonism | Q03431 | HEK293 GP2 PTHR1 cells, GloSensor cAMP luminescence, 1 h | Potency, µM (highest dose often 115 µM), usual class: activators | 410,000 compounds, 0.075% hits | AID 743266; note: nearly all actives have a fitted effect of over 55% in size
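HEK-293-derived GP2 cells expressing PTHR1 and a GloSensor cAMP reporter, 3,000/well, plated overnight, given luciferin plus IBMX (each 0.5 mM as added) for 1 h at 37 °C, then compound for 1 h at 37 °C. Luminescence was read after 15 min at room temperature.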
Hits are given with their value; 0 = inactive; ? = inconclusive; - = no result shown. Unless noted, calls come from the whole dose curve; as a rule, active = well fitted curve in the direction sought with a large enough effect; inconclusive = small, poorly fitted or top-dose-only effect, or another doubt; inactive = no such curve, though single readings can be large; an effect the other way counts as inactive or inconclusive.

SMILES	EPAC2 agonist	EPAC1 ag	TSHR antagonist	EPAC2 antagonist	EPAC1 antag	PTHR1 agonist
Cc1ccc(CNC(=O)C(=O)NCC(c2cccnc2)N2CCN(c3ccc(F)cc3)CC2)cc1 (centres undefined)	-	-	-	-	-	0
Cc1cc2ccccc2n1-c1ccc(C(=O)N2CCC(C(=O)NCc3ccc(Cl)cc3)CC2)s1	-	-	-	-	-	0
CNc1cc(Cl)c2nonc2c1[N+](=O)[O-]	0	0	-88.7	0	0	0
O=C(c1cc(-c2ccc(Cl)cc2)n(-c2ccc(Cl)cc2Cl)n1)N1CCOCC1	10µM	0	0	0	0	0
CN1CCN(c2ccc([N+](=O)[O-])c3no[n+]([O-])c23)CC1	0	0	-96.9	0	?	0
CC(=O)OC1CC(OC2C(O)CC(OC3C(O)CC(OC4CCC5(C)C(CCC6C5CC(O)C5(C)C(C7=CC(=O)OC7)CCC65O)C4)OC3C)OC2C)OC(C)C1OC1OC(CO)C(O)C(O)C1O (centres undefined)	112µM	0	-	89.1µM	0	0
CCN1/C(=C/C=C/C2=[N+](CC)c3ccccc3C2(C)C)C(C)(C)c2ccccc21	17.8µM	56.2µM	-	0	0	0
C[C@]12CC[C@H]3C(CCC4(O)CC(O)CC[C@]34C=O)C1=CC[C@H]2c1ccc(=O)oc1 (some centres undefined)	0	0	?	0	0	0
C=CCn1cc(C=C2C(=O)NC(=O)NC2=O)c2ccccc21	0	0	0	0	?	0
CC12CCC(O)CC1CCC1C2CCC2(C)C(C3=CC(=O)OC3)CCC12O (centres undefined)	0	0	-	0	0	0
O=C(OCc1cc(=O)n2nc(C3CC3)sc2n1)c1ccc(NC(=O)c2ccccc2Cl)cc1	-	-	-	-	-	0
O=C1NC(=O)N(Cc2ccco2)C(=O)/C1=C/C=C/c1ccco1	0	0	0	0	56.2µM	0
CCCCCn1c(NC(=O)c2ccco2)c(C(=O)OCC)c2nc3ccccc3nc21	0	0	0	39.8µM	50.1µM	0
CN1/C(=C\C=C\C2=[N+](C)c3ccc4ccccc4c3C2(C)C)C(C)(C)c2ccccc21	-	-	-92.7	-	-	-
CCN(CC)c1ccc(N=Cc2c(O)n(CCc3ccc(OC)c(OC)c3)c(=O)[nH]c2=O)cc1	100µM	0	0	0	0	0
Oc1ccccc1-[n+]1c(-c2ccccc2)cc(-c2ccccc2)cc1-c1ccccc1	0	0	0	0	0	0
O=C1NC(=O)N(Cc2ccccc2)C(=O)/C1=C\C=C\c1ccco1	0	0	0	0	56.2µM	0
CC(=O)C1=C(O)C2(C)c3c(O)c(C)c(O)c(C(C)=O)c3OC2CC1=O (centres undefined)	0	0	-	14.1µM	0	0
N#CC(C#N)=NNc1ccc(S(N)(=O)=O)cc1	0	0	0	0	56.2µM	0
CCOC(=O)c1c(NS(=O)(=O)c2ccccc2)n(CCCOC)c2nc3ccccc3nc12	0	0	0	?	7.94µM	0
O=C1C(=O)c2cccc3cccc1c23	0	0	0	0	0	0
C[C@H]1COC2=C1C(=O)C(=O)c1c2ccc2c1CCCC2(C)C	0	0	0	0	44.7µM	0
O=C1C(=O)c2ccccc2-c2ccccc21	0	0	?	?	8.91µM	0
CN1C(=O)C(Cc2ccccc2)C(=O)N(C)C1=O	0	0	-	0	0	0
C[n+]1c2cc(N)ccc2cc2ccc(N)cc21	100µM	50.1µM	-	0	0	0
SMILES	EPAC2 agonist	EPAC1 ag	TSHR antagonist	EPAC2 antagonist	EPAC1 antag	PTHR1 agonist
CC(C)CCOP(=O)(c1ccc(N(C)C)cc1)C(O)c1ccc(C(C)C)cc1 (centres undefined)	0	0	0	?	0	0
CC[C@H](C)/C=C(C)/C=C/C1=CC2=C(Cl)C(=O)[C@@](C)(OC(C)=O)C(=O)C2=CO1	0	0	-	3.55µM	35.5µM	0
CCn1nc(-c2ccccc2)nc2c(=O)n(C)c(=O)nc1-2	?	?	0	?	?	0
CCOC(=O)c1cccc(NC(=O)c2cnc(N3CCCCC3)c3ccccc23)c1	-	-	-	-	-	0
O=C(CN1CCN(C(=O)CNC(=O)c2ccc(-c3ccccc3)cc2)CC1)Nc1ccccc1Cl	0	0	-	0	0	0
Cn1c(=O)oc2cc(S(=O)(=O)N3CCCC(C(=O)N4CCN(c5ccc(Cl)cc5)CC4)C3)ccc21 (centres undefined)	-	-	-	-	-	0
COC(=O)c1cn(Cc2ccc(F)cc2)c2ccccc12	0	0	-	?	0	0
Oc1ccc(Cl)cc1Sc1cc(Cl)ccc1O	0	0	-	35.5µM	?	0
COc1ccc(S(=O)(=O)Nc2ccc3c(c2)CC(=O)N([C@@H](C)CO)C[C@H](C)[C@@H](CN(C)S(=O)(=O)c2ccc(F)cc2)O3)cc1	0	0	0	0	0	0
CC[C@@]1(O)C(=O)OCc2c1cc1n(c2=O)Cc2cc3c(N)cccc3nc2-1	0	0	0	0	0	44.7µM
Cc1ccc(NC(=O)C2CCCN(C(=O)c3cnn(-c4ccccc4)c3-n3cccc3)C2)cc1 (centres undefined)	-	-	-	-	-	0
Cc1cccc(OP(=O)(Nc2cccnc2)Oc2cccc(C)c2)c1	0	0	0	0	0	0
CCOc1ccc(S(=O)(=O)Nc2cccc(C(=O)N3CCN(c4ccccn4)CC3)c2)cc1	0	0	-	0	0	0
Nc1ccc2ccccc2c1	0	0	-	0	0	0
Cc1ccc(C(C#N)=Cc2ccc3c(c2)OCO3)cc1	0	0	-	0	0	0
CCCNC(=O)C1(C)CCN(Cc2ccc3ccccc3c2Br)C1 (centres undefined)	0	0	-	0	?	0
Cc1ccc(N2C(=O)NC(=O)/C(=C\C=C\c3ccco3)C2=O)cc1C	0	0	0	0	56.2µM	0
O=C1NC(=O)C(=Cc2cn(CCOc3ccc4c(c3)OCO4)c3ccccc23)C(=O)N1	100µM	0	0	0	0	0
Cn1cc(/C=C2\C(=O)NC(=O)N(c3ccccc3)C2=O)c2ccccc21	100µM	0	0	0	0	0
CN1C(=O)c2ccccc2Sc2ccc(NC(=O)N3CCN(c4ccccc4)CC3)cc21	-	-	-	-	-	0
CN1/C(=C\C=C2C(=O)NC(=O)NC2=O)C(C)(C)c2ccccc21	0	?	0	0	0	0
CC(C)CCOP(=O)(c1ccc(N(C)C)cc1)C(O)c1ccc(Cl)cc1Cl (centres undefined)	0	0	0	35.5µM	0	0
